Assay [1] in a line: qHTS to identify inhibitors of the type 1 interferon - major histocompatibility complex class I in skeletal muscle: primary screen against the NCATS LOPAC collection (AID 1347405).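 Also: human myoblasts with HiBiT tag on endogenous HLA-B stimulated by IFN-beta; lytic HiBiT luminescence reporting HLA-B protein level; % is scaled to controls: 0 for no effect and ±100 for the full control effect.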 The essentials: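 First, engineered myoblasts carrying HLA-B-HiBiT were seeded in medium lacking dexamethasone with 4 ng/ml IFN-beta. After 1 hr, compounds were pinned in (top 46 uM final, 7 points). After 24 hrs at 37 C, luminescence was measured following 10 min lysis.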
On the technique in general: In qHTS, concentration-response curves come from the screen itself.

Assay [2] can be described thus: qHTS to identify inhibitors of the type 1 interferon - major histocompatibility complex class I in skeletal muscle: primary screen against the NCATS Pharmaceutical Collection (AID 1347407). Also: % is scaled to controls: 0 for no effect and ±100 for the full control effect. The gist of the method: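 Luminescence from HiBiT-tagged endogenous HLA-B*08:01 served as the read-out of IFN-beta-induced MHC class I in CRISPR-engineered C25cl48 myoblasts. Cells received 4 ng/ml IFN-beta plus compound (high final 46 uM, […]) for 24 h.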

Assay [3] in a line: qHTS for inhibitors of adenylyl cyclases using a fission yeast platform: a pilot screen against the NCATS LOPAC library (AID 1347410).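 Also: plate controls were DMSO vehicle for no effect and DPI positive control for full effect.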 The essentials: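 Fission yeast qHTS: CHP2027 cells (AC9-GNAS-PDE4D2, fbp1-GFP), 5x10^6 cells/mL working density, EMM + His/Lys/Ura; LOPAC at up to 57 µM final; 18 h dark, 30C; GFP by laser cytometry. DPI positive control, DMSO vehicle.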
Assay [4] concerns the target Protein phosphatase 1D (Homo sapiens) (UniProt O15297). The assay can be described thus: RapidFire Mass Spectrometry qHTS Assay for Modulators of WT P53-Induced Phosphatase 1 (WIP1) (AID 1347424).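 Also: series mostly up to about 63 µM; plate controls were DMSO wells for no effect and GSK830371 inhibitor control at 10 µM for full effect.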 The gist of the method: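 RapidFire MS readout of dephosphorylated VEPPL-S-QETFS product, with 1 uM isotope-labelled peptide standard. Reaction: 10 nM WIP1, 2 uM phosphopeptide substrate, 5 min, room temperature, after 1 h compound preincubation; stopped with 0.5% formic acid.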

Assay [5] has the same target. The assay can be described thus: Rhodamine-PBP qHTS Assay for Modulators of WT P53-Induced Phosphatase 1 (WIP1) (AID 1347425). Also: % of control where 0% means no effect. The gist of the method:
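WIP1 (5 nM final) was preincubated with compound for 1 hour at room temperature. It then dephosphorylated 10 uM VEPPL-pS-QETFS peptide in Tris-HCl pH 7.5 with 30 mM MgCl2. Released Pi was detected by 10 uM Rh-PBP fluorescence (ex 525/em 598 nm) read at 1-min intervals for 11 min, as delta f1 - f0.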

Assay [6] is described as follows: Validation qHTS assay for inhibitors of Activation Induced Cytidine Deaminase (AID): UDG Counterscreen signal (AID 1347427). Also: 0% is about no effect. The gist of the method:
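Fluorescence at 560 nm excitation, 665 nm emission reports UDG signal after 250 mM NaOH (2x) addition and 30 min. Enzymes (AID 1 uM, UDG 2 U/mL, at 4/3x) preincubated 10 min with compound, then 4 h with 4x 250 nM DJC20/DJC23 substrate at room temperature.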

Assay [7] deals with Single-stranded DNA cytosine deaminase (Homo sapiens) (UniProt Q9GZX7). Description: Validation qHTS assay for inhibitors of Activation Induced Cytidine Deaminase (AID): AID signal (AID 1347429). Also: % is scaled to controls: 0 for no effect and ±100 for the full control effect. The essentials: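 Steps: dispense AID with UDG; pin-transfer compound up to 114 uM final; add DJC20/DJC23 substrate and hold 4 hr at room temperature; add NaOH, hold 30 min; read FRET signal (540/590 nm).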

Assay [8] in a line: Primary qHTS for inhibitors of La Crosse Virus (LACV) - induced cell death in SH-SY5Y cells (AID 1508616).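 Also: top concentration of the series differs between compounds; 0% = infected DMSO wells and 100% = uninfected DMSO wells; higher means more rescue of cells from virus-induced death.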 The essentials: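 SH-SY5Y, 6000 cells/well; cpd via pin tool in DMSO; LACV 0.01 MOI; 6 d 37C 5% CO2; ATPLite, 5 min RT; luminescence normalized to ±virus DMSO controls.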
The target in assay [9] is Calcium and integrin-binding protein 1 (Homo sapiens) (UniProt Q99828). Description: Validation qHTS for Identification of Calcium Integrin Binding protein 1 (CIB1) Competitor (AID 1508618). Also: % is scaled to controls: 0 for no effect and ±100 for the full control effect. The essentials: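 Fluorescence polarization with 1 uM CIB1-GST and 100 nM FITC-alphaIIb peptide in HEPES pH 7.4, NaCl, 5 mM CaCl2, Tween20. Compounds at up to 114 uM final, preincubated with protein 15 min; read after 15 min more at RT.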

Assay [10] shares this target. The assay can be described thus: Primary qHTS for Identification of Calcium Integrin Binding Protein 1 (CIB1) Competitor (AID 1508620). The gist of the method: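 Fluorescence polarization competition: GST-tagged CIB1 (1 uM final) preincubated with compound 15 min at room temperature, then FITC-labelled alphaIIb peptide (100 nM final) added. After 15 min at room temperature, polarization read at Ex 480/Em 540.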

Assay [11] can be described thus: Cell Viability qHTS for small molecule stabilizers of the endoplasmic reticulum resident proteome (AID 1508629). The settings on record: cell viability counter-screen, 100 nM thapsigargin for final 4 h.
The target of assay [12] is Cytochrome P450 2C9 (Homo sapiens) (UniProt P11712). The assay can be described thus: Cytochrome P450 family 2 subfamily C member 9 (CYP2C9) small molecule antagonists: luciferase biochemical (cell-free) qHTS assay (AID 1645842; active = well fitted curve in the direction sought with a large enough effect in the repeat runs; an effect the other way counts as inactive or inconclusive; also: nearly all actives have a fitted effect of over 55% in size; also: potency is read from the fitted curve at half-maximal effect). The gist of the method: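 P450-Glo CYP2C9 system: proluciferin substrate with enzyme in mix containing 0.4% BSA, 10 min at room temperature, then NADPH regeneration solution added and incubated 1 h at 37C. Detection reagent stopped reaction; luminescence read after 20 min as RLU.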

For assay [13], the target named is Papain (Carica papaya) (UniProt P00784). The assay can be described thus: Primary qHTS assay for inhibitors of the protease papain (AID 1645873).
Assay [14] can be described thus: Primary qHTS for small molecule stabilizers of the endoplasmic reticulum resident proteome: Secreted ER Calcium Modulated Protein (SERCaMP) assay (AID 1508630). Also: % is scaled to controls: 0 for no effect and ±100 for the full control effect. The essentials:
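The SH-SY5Y reporter protocol was run at 3 concentrations up to 38.3 uM (primary) or 11 concentrations (follow-up): 16 h compound, 100 nM thapsigargin for 4 h, then extracellular luciferase luminescence.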

Assay [15] can be described thus: A High-Content qHTS Against Drug Library for the Identification of Small Molecules that Inhibit DYT1 Early Onset Primary Dystonia-Associated Cell Pathology (AID 1645839; calls by dose curve; also: potency is read from the fitted curve at half-maximal effect). The gist of the method: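 Cells were seeded and left for 24 h, then dosed with compound alongside tetracycline induction of mutant EGFP-TorsinA. They were incubated for 48 h, fixed in 4% paraformaldehyde, permeabilized and imaged for mislocalization (%pathology) and cell count.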

The nature of assay [16]: Primary qHTS for inhibitors of nuclear receptor binding SET domain protein 2 (NSD2) in an isogenic RCH-ACV NSD2 p.E1099K mutant (9B) (AID 1645876). Also: nearly all actives have a fitted effect of over 70% in size.
The target of assay [17] is Cytochrome P450 2D6 (Homo sapiens) (UniProt P10635). The assay can be described thus: Cytochrome P450 family 2 subfamily D member 6 (CYP2D6) small molecule antagonists: luciferase biochemical (cell-free) qHTS assay (AID 1645840; active = well fitted curve in the direction sought with a large enough effect in the repeat runs; an effect the other way counts as inactive or inconclusive; also: nearly all actives have a fitted effect of over 55% in size; also: potency is read from the fitted curve at half-maximal effect). The essentials:
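P450-Glo CYP2D6 system: proluciferin substrate converted by enzyme to luciferin, read by luminescence proportional to activity. Enzyme-substrate mix with compound 10 min at room temperature, then NADPH regeneration 1 h before detection reagent.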

Assay [18] can be described thus: qHTS to identify inhibitors of the type 1 interferon - major histocompatibility complex class I in skeletal muscle: primary screen against the NCATS Mechanism Interrogation Plate v5.0 (MIPE) Libary (AID 1347411).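 Also: plate controls were vehicle for no effect and reference inhibitor for full effect; nearly all actives have a fitted effect of over 65% in size.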 The gist of the method: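 Seed engineered human myoblasts (HLA-B HiBit) in medium without dexamethasone containing 4 ng/ml IFN-beta; after 1 hr add compound titrations (top 46 uM final). Incubate 24 hrs at 37 C, lyse 10 min with HiBiT reagent, read luminescence.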

Molecules are shown by their SMILES. Unmarked numbers belong to inactive results. Records with an inconclusive call do not appear. Calls of active or inactive are those of the source. Unless noted, calls follow the shape of the dose curve; as a rule, active = well fitted curve in the direction sought with a large enough effect; inconclusive = small, poorly fitted or top-dose-only effect, or another doubt; inactive = no such curve, though single readings can be large; an effect the other way counts as inactive or inconclusive.

Sequence of Calcium and integrin-binding protein 1 (Homo sapiens) (Q99828 whole entry, looked up): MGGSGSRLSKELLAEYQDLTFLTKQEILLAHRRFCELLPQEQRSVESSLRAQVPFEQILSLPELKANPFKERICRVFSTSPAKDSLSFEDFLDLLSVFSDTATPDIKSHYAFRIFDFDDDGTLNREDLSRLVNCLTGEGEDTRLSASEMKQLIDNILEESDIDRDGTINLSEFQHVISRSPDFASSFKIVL
Sequence of Cytochrome P450 2C9 (Homo sapiens) (P11712 whole entry, looked up): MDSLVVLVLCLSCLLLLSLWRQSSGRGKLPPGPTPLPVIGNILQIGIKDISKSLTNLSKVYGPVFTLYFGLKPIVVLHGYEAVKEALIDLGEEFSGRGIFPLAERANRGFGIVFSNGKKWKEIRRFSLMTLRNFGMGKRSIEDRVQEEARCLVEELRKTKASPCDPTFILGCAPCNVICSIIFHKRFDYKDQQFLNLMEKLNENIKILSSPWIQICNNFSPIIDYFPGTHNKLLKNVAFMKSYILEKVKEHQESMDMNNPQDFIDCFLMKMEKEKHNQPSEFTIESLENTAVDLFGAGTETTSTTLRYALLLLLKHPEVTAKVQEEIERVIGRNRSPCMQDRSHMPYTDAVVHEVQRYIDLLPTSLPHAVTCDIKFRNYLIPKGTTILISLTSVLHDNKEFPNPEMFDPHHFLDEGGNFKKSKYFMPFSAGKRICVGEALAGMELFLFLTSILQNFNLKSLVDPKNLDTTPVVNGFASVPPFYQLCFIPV
Sequence of Cytochrome P450 2D6 (Homo sapiens) (P10635 whole entry, looked up): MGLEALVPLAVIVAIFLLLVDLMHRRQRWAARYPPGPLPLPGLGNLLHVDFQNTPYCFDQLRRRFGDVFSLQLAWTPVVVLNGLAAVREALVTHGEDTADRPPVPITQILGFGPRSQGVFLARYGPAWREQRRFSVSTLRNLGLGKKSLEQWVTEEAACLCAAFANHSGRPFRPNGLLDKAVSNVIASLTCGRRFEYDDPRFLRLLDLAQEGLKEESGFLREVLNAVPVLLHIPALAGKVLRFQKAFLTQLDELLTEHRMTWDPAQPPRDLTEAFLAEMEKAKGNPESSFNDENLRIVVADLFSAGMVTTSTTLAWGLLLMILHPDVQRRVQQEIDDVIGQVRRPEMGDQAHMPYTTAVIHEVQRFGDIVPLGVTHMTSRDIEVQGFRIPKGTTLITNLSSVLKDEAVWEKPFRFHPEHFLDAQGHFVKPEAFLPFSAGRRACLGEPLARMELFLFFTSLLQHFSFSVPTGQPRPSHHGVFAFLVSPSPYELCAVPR
Sequence of Single-stranded DNA cytosine deaminase (Homo sapiens) (Q9GZX7 whole entry, looked up): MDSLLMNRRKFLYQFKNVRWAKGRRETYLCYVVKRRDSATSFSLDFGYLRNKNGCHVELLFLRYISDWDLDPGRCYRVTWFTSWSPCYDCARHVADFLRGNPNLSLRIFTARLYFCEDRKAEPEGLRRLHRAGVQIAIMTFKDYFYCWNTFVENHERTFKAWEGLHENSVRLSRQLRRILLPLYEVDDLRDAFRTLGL
Sequence of Protein phosphatase 1D (Homo sapiens) (O15297 whole entry, looked up): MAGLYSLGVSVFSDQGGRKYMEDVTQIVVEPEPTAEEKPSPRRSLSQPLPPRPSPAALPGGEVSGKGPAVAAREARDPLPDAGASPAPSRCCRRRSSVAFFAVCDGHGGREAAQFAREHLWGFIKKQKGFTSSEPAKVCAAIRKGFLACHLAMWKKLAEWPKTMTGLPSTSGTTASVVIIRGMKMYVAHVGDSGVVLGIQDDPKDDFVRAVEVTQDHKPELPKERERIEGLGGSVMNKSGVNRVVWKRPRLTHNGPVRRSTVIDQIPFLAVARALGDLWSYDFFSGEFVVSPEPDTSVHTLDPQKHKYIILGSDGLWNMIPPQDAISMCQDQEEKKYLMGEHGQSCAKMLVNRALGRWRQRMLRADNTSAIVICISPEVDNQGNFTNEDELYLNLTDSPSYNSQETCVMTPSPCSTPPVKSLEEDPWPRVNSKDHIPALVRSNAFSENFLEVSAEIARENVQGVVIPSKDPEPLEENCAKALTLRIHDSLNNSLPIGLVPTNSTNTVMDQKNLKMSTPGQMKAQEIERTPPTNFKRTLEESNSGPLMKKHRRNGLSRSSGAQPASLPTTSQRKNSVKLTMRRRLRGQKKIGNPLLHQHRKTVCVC
Sequence of Papain (Carica papaya) (P00784 whole entry, looked up): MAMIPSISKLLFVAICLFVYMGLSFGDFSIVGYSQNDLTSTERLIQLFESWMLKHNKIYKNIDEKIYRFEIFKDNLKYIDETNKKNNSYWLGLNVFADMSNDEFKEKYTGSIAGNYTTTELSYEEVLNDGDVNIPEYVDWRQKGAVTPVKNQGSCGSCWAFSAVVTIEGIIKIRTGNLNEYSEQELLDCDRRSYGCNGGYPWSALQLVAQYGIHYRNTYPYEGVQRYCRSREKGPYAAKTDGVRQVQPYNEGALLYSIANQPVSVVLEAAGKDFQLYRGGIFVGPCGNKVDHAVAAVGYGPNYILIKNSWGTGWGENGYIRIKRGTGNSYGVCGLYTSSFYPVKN

Turning to `O=C(CCCN1CCC(O)(c2cccc(C(F)(F)F)c2)CC1)c1ccc(F)cc1`, the Potency result in assay [1], in assay [2], in assay [4], in [7], in assay [8] and in assay [10] was “inactive” each time. For the same compound, the Potency result in [12] and in assay [13] was “inactive” each time. Moreover, the compound was called inactive in assay [3], in assay [5], in [6] and in assay [9]. The max response in assay [11] is -8.14%.

For the compound `CCN1CCC[C@H]1CNC(=O)c1c(O)c(Cl)cc(Cl)c1OC`, the Potency result in assay [1], in [2], in assay [4], in [7], in assay [8] and in assay [10] was “inactive” each time. Moreover, the Potency entry in assay [14], in assay [15], in assay [12], in assay [13] and in [16] was “inactive” each time. The call in assay [3], in assay [5], in assay [6] and in assay [9] was inactive.

Turning to `O=C(O)CP(=O)(O)O`, the Potency entry in assay [1], in assay [2], in [4], in assay [7], in assay [8] and in assay [10] was “inactive” in each case. Further, the Potency result in [17], in assay [12], in assay [13] and in [16] was “inactive” throughout. Further, the call in [3], in assay [5], in [6] and in assay [9] was inactive.

For `CN(C)C/C=C(/c1ccc(Br)cc1)c1cccnc1`, the Potency entry in assay [1], in [2], in [4], in assay [7], in [8] and in [10] was “inactive” throughout. Besides, the Potency result in assay [12], in [13] and in assay [16] was “inactive” in each case. Also, the result in assay [3], in [5], in [6] and in assay [9] was inactive. Also, in assay [11], the max response was 4.56%.

In the case of `Fc1ccc(C(c2ccc(F)cc2)N2CCN(C/C=C/c3ccccc3)CC2)cc1`, the Potency entry in [1], in assay [2], in assay [4], in assay [7], in [8] and in assay [10] was “inactive” throughout. In addition, the Potency result in assay [13] is “inactive”. The call in assay [3], in assay [5], in assay [6] and in [9] was inactive. For the same compound, the Potency in assay [15] was 12.6 µM (active); in assay [12], 7.76 µM (active).

As for `COc1ccc2c(c1OC)C(=O)O[C@@H]2[C@H]1c2c(cc3c(c2OC)OCO3)CCN1C`, the Potency result in assay [1], in [2], in assay [4], in assay [7], in assay [8] and in [10] was “inactive” throughout. Moreover, the Potency entry in assay [14], in assay [15] and in assay [13] was “inactive” throughout. For the same compound, the compound was called inactive in assay [3], in [5], in [6] and in assay [9]. Moreover, the Potency in assay [17] was 4.9 µM (active); in assay [12] it was 0.11 µM (active).

Consider `CCn1ccnc1CC1COc2ccccc2O1` (stereo not given), for which the Potency result in assay [1], in assay [2], in assay [4], in assay [7], in assay [8] and in assay [10] was “inactive” throughout. In addition, the Potency entry in assay [14], in [12], in [13] and in [16] was “inactive” throughout. Further, the compound was called inactive in [3], in assay [5], in [6] and in [9]. Also, the Potency in [17] was 1.74 µM (active).

In the case of `COc1ccc([C@@H]2Sc3ccccc3N(CCN(C)C)C(=O)[C@@H]2OC(C)=O)cc1`, the Potency entry in assay [1], in [2], in [18], in [7], in [8] and in assay [10] was “inactive” throughout. Moreover, the Potency result in assay [14], in [15], in assay [17], in assay [12], in assay [13] and in [16] was “inactive” in each case. Also, the call in assay [3], in assay [5], in assay [6] and in assay [9] was inactive.

These data come from PubChem BioAssay (NCATS).
